Assay results: PubChem BioAssay (NCATS)
Records with an inconclusive call do not appear. The source made the active and inactive calls. Calls come from the whole dose curve. Starred links: 1 amine or outer side, 2 acyl side, 3 side chain; linkers in the order of their positions; H or OH if unused. Non-standard residues stand in square brackets, D forms with d. Residues, ends and D or L forms follow the SMILES beside them. ξ: configuration not given here. *: point of attachment. X4 = O=C(C1CC2(c3ccc(O)cc3)c3ccccc3NC2N1[*:1])[*:2]; ξW = NC(Cc1c[nH]c2ccccc12)C(=O)O; ξY = NC(Cc1ccc(O)cc1)C(=O)O; Octanoyl = CCCCCCCC(=O)*; ξL = CC(C)CC(N)C(=O)O

Assay: qHTS for inhibitors of Rabies Virus screened against the NCATS CANVASS Library (AID 1347402); note: 0% is about no effect
Conditions: Rabies virus infection cell assay; series mostly up to 45.9 µM; activity change, negative = inhibition: at the top concentration

Row | SMILES | activity change, negative = inhibition | outcome
1 | COc1c(O)cc2oc(-c3ccccc3)cc(=O)c2c1O | -20.1% (inactive) | 
2 | C[C@@H]1O[C@H](c2c(O)cc(O)c3c(=O)cc(-c4ccc(O)cc4)oc23)[C@H](O)[C@H](O)[C@H]1O | -2.2% (inactive) | 
3 | CN1CC[C@]23c4ccccc4N[C@H]1[C@]21CCN(C)[C@H]3Nc2ccccc21 | 8.97% (inactive) | 
4 | COc1ccc([C@@H]2c3cc4c(cc3C(=O)C(C)C2C)OCO4)cc1OC (stereo not given in full) | -12.4% (inactive) | 
5 | O=C(O)CC1OCc2c(O)cccc21 (stereo not given) | -1.57% (inactive) | 
6 | CC[C@@H](C)[C@H]1NC(=O)C(CC(C)C)NC(=O)[C@@H](CC(C)C)NC(=O)[C@H](Cc2c[nH]c3ccccc23)NC(=O)CNC(=O)[C@@H](CC(N)=O)NC1=O (stereo partly drawn) (cyclo(GW[dL][ξL][dI][dN])) | -11.9% (inactive) | 
7 | CCC1=C2CCCN3C(=O)O[C@H]([C@H]1OC(C)=O)[C@H]23 | -13.8% (inactive) | 
8 | Oc1ccc([C@H]2Oc3ccc(/C=C/c4cc(O)cc(O)c4)cc3C2c2cc(O)cc(O)c2)cc1 (stereo not given in full) | 8.64% (inactive) | 
9 | O=C1CC(c2ccc(O)cc2)Oc2ccccc21 (stereo not given) | -28.2% (inactive) | 
10 | COc1cc2c(cc1OC)[C@@H](c1ccc3c(c1)OCO3)C(C)C(C)C2=O (stereo not given in full) | -13.6% (inactive) | 
11 | CN1CC[C@@]2([C@@]34CCN(C)[C@@H]3Nc3ccccc34)c3ccccc3N[C@@H]12 | -29.5% (inactive) | 
12 | CC1C(=O)C23CCC1C[C@@]21O[C@H]2C(C)(C)C=CC(=O)[C@@]23COC1=O (stereo not given in full) | -2.78% (inactive) | 
13 | O=Cc1ccc2n1C[C@]1(OC2)O[C@H](CO)[C@@H](O)[C@@H]1O | -12.4% (inactive) | 
14 | Cc1occ2c1C(=O)c1c(cc(O)c(O)c1O)C2=O | -33.2% (inactive) | 
15 | C/C=C/[C@H]1[C@H]2C(=O)c3c(O)c(C)c(O)c(C)c3[C@]1(C(=O)O)C(=O)C=C2C | -1.68% (inactive) | 
16 | C=C(C)[C@@H]1CC[C@]2(C)CC[C@]3(C)[C@H](CC[C@@H]4[C@@]5(C)CC[C@H](O)C(C)(C)[C@@H]5CC[C@]43C)[C@@H]12 |  | inactive
17 | C=C1C[C@@]23C=CC(=O)[C@@](C)(CCC(=O)Nc4c(O)ccc(C(=O)O)c4O)C2C[C@@H]1CC3 (stereo not given in full) | -11.6% (inactive) | 
18 | C=C[C@]1(C)CC[C@@H]([C@H](C)C(=O)OCC)O1 | -31.9% [at 27.4 µM] (inactive) | 
19 | CCCCCCCC(=O)N[C@@H](CC(C)C)C(=O)N[C@H](C=O)CCC(=O)O (Octanoyl-Leu-Glu-aldehyde) | -4.61% (inactive) | 
20 | CC[C@H](O)CCCCC[C@@H]1NC(=O)[C@H]2CCCCN2C(=O)[C@H]([C@H](C)CC)NC(=O)[C@H](Cc2cn(OC)c3ccccc23)NC1=O | -34.2% (inactive) | 

Row | SMILES | activity change, negative = inhibition | outcome
21 | COC(=O)[C@@]1(C)CCC[C@]2(C)c3cc(OC)ccc3CC[C@@H]12 | -0.556% (inactive) | 
22 | COC12OC1(C13OC1(OC)C(=O)c1cc4cc(C)oc(=O)c4c(O)c1C3O)C(O)c1c(cc3cc(C)oc(=O)c3c1O)C2=O (stereo not given) | -32.7% (inactive) | 
23 | C[C@@H](O)[C@H]1OC(=O)C=C2[C@]3(C)[C@H]4[C@H](OC(=O)[C@@]4(C)[C@@H](O)[C@H]4O[C@H]43)[C@H]3O[C@@]231 | 6.7% (inactive) | 
24 | CN1CCc2cc3c(c4c2C1(C)C(=O)c1cc(O)ccc1-4)OCO3 (stereo not given) | -17.4% (inactive) | 
25 | C=C1[C@@]2(C)CC3C4(C)CCC(O)C(C)(C)C4CCC3(C)[C@]1(C(=O)OC)C(=O)C(C)(O)C2=O (stereo not given in full) | -20.4% (inactive) | 
26 | COc1ccc([C@@H]2CC(=O)c3c(cc(O)c(C/C=C(\C)CCC=C(C)C)c3O)O2)cc1 | -26.8% [at 9.14 µM] (inactive) | 
27 | C/C(=C\[C@H](C)C(=O)CCCC1CC(=O)NC(=O)C1)C(O)[C@@H](C)[C@H](O)C/C=C/CC/C=C/C(=O)O (stereo not given in full) | 21.1% (inactive) | 
28 | CN1C(=O)C2C(N=CN2C)N(C)C1=O (stereo not given) | -27.5% (inactive) | 
29 | C/C=C/c1cc(OC)c2c(c1)[C@@H](C)[C@H](c1ccc(O)c(OC)c1)O2 | -6.82% (inactive) | 
30 | CCCCCCCCC[C@@H]1C[C@@H]2CC[C@H]3[C@@H](C(=O)OCCCCN=C(N)N)[C@@H](C)N=C(N1)N23 | -28.8% [at 27.4 µM] (inactive) | 
31 | COc1cc(/C=C2/C(=O)N(c3ccc(O)cc3C(=O)O)[C@H](c3ccc(O)c(OC)c3)C2C(=O)Nc2ccc(O)cc2C(=O)O)ccc1O (stereo not given in full) | -23.1% (inactive) | 
32 | C[C@H]1C[C@@H]([C@@H]2CC[C@]34O[C@H](CC[C@@]35C[C@H](C)C(=O)O5)CN24)OC1=O | 2.14% (inactive) | 
33 | C[C@@H]1C(=O)[C@]23CC[C@H]1C[C@]21O[C@H]2C(C)(C)C=CC(=O)[C@@]23COC1=O | -23.8% (inactive) | 
34 | CC[C@H](C)[C@H](NC(=O)C(Cc1ccc(O)cc1)NC(=O)C(Cc1c[nH]c2ccccc12)NC(=O)[C@H](C)N)C(=O)N1C(C(=O)NC(Cc2ccc(O)cc2)C(=O)O)CC2(c3ccc(O)cc3)c3ccccc3NC12 (stereo not given in full) (H-A[ξW][ξY]I[X4][ξY]-OH) | -8.41% (inactive) | 
35 | C/C1=C\CC(=O)/C=C/C=C\c2csc(n2)[C@@H](C)NC(=O)C[C@@](S)([C@@H](C)C(=O)O)CC1 | 9.14% (inactive) | 
36 | CN1CC[C@@]23c4ccccc4N[C@@H]1[C@@]21CCN(C)[C@@H]3Nc2ccccc21 | 1.81% (inactive) | 
37 | C/C=C1/C2=CCCN3C(=O)O[C@H]([C@H]1O)[C@H]23 | -7.1% (inactive) | 
38 | C=C1C(=O)C[C@H]2C[C@@H]1[C@]2(C)CCC=C(C)C | -7.23% (inactive) | 
39 | CC(=O)NC[C@@H]1O[C@H](CC/C=C(C)/C(C)=C/C=O)[C@H](C)C[C@H]1O | 5.68% (inactive) | 
40 | C=C1[C@H]2CC[C@@]3(C=CC(=O)[C@@](C)(CCC(=O)Nc4c(O)ccc(C(=O)O)c4O)C3C2)[C@H]1O (stereo not given in full) | -7.81% (inactive) | 
